Test results from PubChem BioAssay (NCI).
The panel holds about 83,000 compounds, 20% with a hit somewhere; the sample as a whole holds those more often.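 Plates (96-well) were seeded with cells, treated with compound at one concentration, and incubated for 48 hours before percent growth was determined.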 Values without a mark were called inactive. The source made the active and inactive calls. The calls were made as follows: active = growth percent below 10; inactive = the rest.

These compounds were tested on HL-60(TB) leukemia (assay: NCI-60 one-dose screen, 48 h (100 = growth as untreated, 0 = no growth, -100 = all killed)). Conditions: 10 µM unless noted.

Row | SMILES | growth
1 | CC(=O)Oc1ccccc1C(=O)/C=C/c1cccc([N+](=O)[O-])c1 | 17.3%
2 | O=C(Nc1ccc2ncnc(Nc3ccc(F)c(Cl)c3)c2c1)c1cccs1 | 89.7%
3 | CO[C@H]1/C=C/O[C@@]2(C)Oc3c(C)c(O)c4c(O)c(c(/C=N/N5C(C)CN(Cc6ccccc6)CC5C)c(O)c4c3C2=O)NC(=O)/C(C)=C\C=C\[C@H](C)[C@H](O)[C@@H](C)[C@@H](O)[C@@H](C)[C@H](OC(C)=O)[C@@H]1C (stereo not given in full) | 161%
4 | C[C@H]1[C@H](OC(=O)CCC(=O)O)O[C@@H]2O[C@]3(C)CC[C@H]4[C@H](C)CC[C@@H]1[C@@]24OO3 | -30.5% (active)
5 | O=CCCCOCc1ccccc1 | 100%
